Screening data: PubChem, National Center for Advancing Translational Sciences (NCATS)
Mito fusion yeast: qHTS Assay for Small Molecule Inhibitors of Mitochondrial Division or Activators of Mitochondrial Fusion. Potency, µM (doses to about 46.1 µM), for inactives: at the highest dose growth rescue (activation), usual class: activators. 0.23% of 320,000 active. S. cerevisiae fusion-defective mutant growth rescue, CellTiterGlo 48 h; further: potency means the concentration at half of the fitted maximal effect; % of control where 0% means no effect; nearly all actives have a fitted effect of over 45% in size
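Luminescent cell viability in 1536-well qHTS format served as the measure of rescued growth in ts fusion-mutant S. cerevisiae cultured on non-fermentable YPEG for 48 hours at 37C.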
CCT modulator: High-Throughput Screening for Modulators of Cytosolic Chaperonin Activity; 0.3% of 360,000 active; activity change, % (no concentration beside the values), hits read low; purified chaperonin ATPase assay, HTRF ADP detection, 30 min; AID 651819, 2012; in the data active means activity change below about -30%; further: on the % scale 0 is the no-effect control and ±100 the full control effect
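We incubate TRiC, 40 or 20 nM final, with library compounds at 76 uM and 10 uM ATP for 30 min at 37 °C. ADP formed is detected with Transcreener HTRF reagents after 30 min at room temperature.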
TDP-43 yeast inh: qHTS of TDP-43 Inhibitors; 1.8% of 410,000 active; TDP-43 expressing yeast growth rescue, BacTiter-Glo, 24 h; Potency, µM (top dose mostly 46.1 µM), inactives show at the highest dose growth rescue (activation), actives largely listed as activators; AID 652104, 2013; further: potency means the concentration at half of the fitted maximal effect; % of control where 0% means no effect; nearly all actives have a fitted effect of over 50% in size
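Cell-based yeast growth screen: TDP-43 expression induced in galactose, inoculum OD600=0.02 after raffinose pregrowth to mid-log. Read-out BacTiter-Glo luminescence at 24 hr, 30 deg C; inhibition of toxicity seen as signal increase.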
aSyn yeast inh: qHTS of alpha-syn Inhibitors; Potency, µM (highest dose often 46.1 µM), inactives show at the highest dose growth rescue (activation), usual class: activators; Yeast expressing alpha-synuclein, growth rescue, BacTiter-Glo, 24 h; 0.14% of 370,000 active; AID 652106, 2013; further: potency means the concentration at half of the fitted maximal effect; % of control where 0% means no effect; nearly all actives have a fitted effect of over 65% in size
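Rescue of yeast growth: cells expressing toxic alpha-synuclein, induced in galactose at OD600 0.02, incubated with compound 24 h at 30 C. ATP luminescence quantified growth; inhibitors of toxicity appear as activators.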
Apoferritin bind: qHTS Assay for Identification of Novel General Anesthetics; Ferritin light chain (Equus caballus), P02791; apoferritin/1-aminoanthracene competitive binding, fluorescence; 0.074% of 350,000 active; Potency, µM (doses to about 77.5 µM), for inactives: at the highest dose activity change, negative = displacement, most hits filed as inhibitors; further: potency means the concentration at half of the fitted maximal effect; on the % scale 0 is the no-effect control and ±100 the full control effect; nearly all actives have a fitted effect of over 20% in size
Target sequence (P02791 2-175 limits assumed): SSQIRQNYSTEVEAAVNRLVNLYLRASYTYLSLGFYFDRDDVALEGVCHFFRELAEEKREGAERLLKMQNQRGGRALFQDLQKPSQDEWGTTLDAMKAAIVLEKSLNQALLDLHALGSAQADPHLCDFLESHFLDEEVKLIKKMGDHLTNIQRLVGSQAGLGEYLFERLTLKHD
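Probe: 1-aminoanthracene (50% saturated, PBS). Protein: horse-spleen apoferritin, 10 uM. Incubation: 10 min, room temperature. Detection: 380 nm excitation, 535 nm emission. Analysis: normalized response, four-parameter Hill.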
Akt phos inh: HTS Assay for Inhibitors of Akt Phophorylation: Primary Screen. activity change, % for hits at 50 µM. 0.32% of 360,000 active. Neuro2A IGF-stimulated pAkt S473 HTRF, 20 min; active compounds read low; in the data active means activity change below about -80%; inconclusive means mostly about -51% to -80%; further: on the % scale 0 is the no-effect control and ±100 the full control effect
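Neuro2A cells (4,500/well, DMEM with 0.5% FBS) were treated with compound at a single 50 µM final concentration, stimulated with 6 nM IGF for 20 min at 37 °C, and lysed. Phospho-Akt Ser473 was read by HTRF as 665/615 ratio ×10^4.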
Starred values were filed as active, the others as inactive; i = inactive; ? = inconclusive; / = no result shown. An excerpt weighted towards active compounds, which were near 2.5% of everything screened. Unless noted, the call rests on the fitted dose curve; in most records, active means well fitted curve in the direction sought with a large enough effect; inconclusive means small, poorly fitted or top-dose-only effect, or another doubt; inactive means no such curve, though single readings can be large; an effect the other way counts as inactive or inconclusive.

SMILES | Mito fusion yeast | CCT modulator | TDP-43 yeast inh | aSyn yeast inh | Apoferritin bind | Akt phos inh
O=S(=O)(c1ccc2ncsc2c1)N1CCN(c2nc(-c3cccs3)nc3ccccc23)CC1 | / | / | / | -2% | / | /
COc1ccc(C(O)c2nc(-c3cccc(C(C)C)c3)cs2)cc1 (centres undefined) | / | 0 | 35µM* | 0% | / | i
O=C(Oc1c(Cl)cc(Cl)c2cccnc12)c1ccco1 | ? | 1 | ? | 3.5µM* | ? | i
N/C(=N\OC(=O)c1ccc(Cl)cc1)c1ccc(Cl)cc1 | ? | -2 | 7.9µM* | -23% | 40% | i
COc1ccc(C2Nc3ccccc3C(=O)N2Cc2ccccc2)cc1COc1ccc([N+](=O)[O-])c(C)c1 (centres undefined) | / | / | / | 0% | / | /
COc1cc(/C=N/n2cnnc2)ccc1OCCOc1ccccc1 | 2% | -3 | 17% | 8% | -11% | i
COc1ccc(NC(=O)CN(C)C(=O)c2cc3c(s2)CCCCC3)cc1 | 5% | 0 | 28µM* | 0% | ? | i
Cc1ccn2c(Nc3ccccc3)c(-c3ccccn3)nc2c1 | -4% | -37* | 10% | 1% | -3% | i
CN(C(=O)COc1ccc(Cl)cc1Br)C1CCCCC1 | 6% | 1 | 18µM* | 0% | ? | i
CC1CCCCC1NC(=O)COC(=O)c1ccc(N(C)C)cc1 (centres undefined) | 7% | 0 | 16µM* | 6% | ? | i
CN1C/C(=C/c2ccc(B(O)O)cc2)C(=O)/C(=C/c2ccc(B(O)O)cc2)C1 | / | / | / | / | -11% | /
CCc1ccccc1NC(=O)C1CCN(c2nn3c(=O)cc(C)nc3s2)CC1 | / | / | -13% | / | -3% | /
O=C1C=C(C#Cc2ccccc2)C[C@@H](c2ccc(F)cc2)C1 | / | -3 | 18µM* | 1% | / | i
N#Cc1nc(-c2ccc(OCc3ccc(Cl)cc3)cc2)oc1N1CCCC1 | / | / | / | 6% | / | /
CCOC(=O)c1cnc2ccc(C)cc2c1Nc1ccc(OCc2ccccc2Cl)cc1 | / | / | 22µM* | / | -18% | /
CC[C@H](C)[C@H](N)C(=O)N[C@H](C(=O)N[C@@H](CO)C(=O)N[C@@H](C)C(=O)N[C@H](C(=O)N[C@H](C(=O)NCC(=O)N[C@H](C(=O)N[C@@H](CC(C)C)C(=O)O)[C@@H](C)CC)C(C)C)C(C)C)[C@@H](C)CC | / | / | / | / | -1% | /
NS(=O)(=O)c1cccnc1Nc1cccc(C(F)(F)F)c1 | 4% | -1 | 7% | 0% | ? | i
O=C(CNC(=O)c1ccc2c(c1)OCO2)N/N=C/c1cccc([N+](=O)[O-])c1 | 0% | -1 | 9% | -2% | ? | i
CCc1ccc(S(=O)(=O)NCCc2csc3nc(-c4ccccc4)nn23)s1 | / | / | 22µM* | / | 285% | /
Cc1ccc(C)c(NC(=O)C(OC(=O)c2cnc(C)cn2)c2ccccc2)c1 (centres undefined) | 3% | -3 | 23% | 4% | / | i
CCc1cc(C(=O)N2CCN(S(=O)(=O)c3ccccc3F)CC2)sc1C | 0% | -2 | 22µM* | 14% | / | i
Cc1ccc(F)c(C2C3C=CCC(C)C3C(=O)N2Cc2ccccc2)c1 (centres undefined) | / | / | / | / | 11% | /
CC(C)(C)NC(=O)C(c1ccc(C(F)(F)F)cc1)n1c(=O)c(-c2cc3ccccc3[nH]2)nc2ccccc21 (centres undefined) | / | / | ? | 7.1µM* | / | i
Cc1sc2ccccc2[n+]1CC(=O)c1ccccc1 | 8% | -5 | 11µM* | 7% | -24% | i
O=S(=O)(Nc1ccc(N2CCOCC2)cc1)c1cc(Cl)ccc1Cl | 7% | -1 | 14µM* | 15% | -13% | i
c1ccc2sc(Nc3nc4cc5c(cc4s3)OCO5)nc2c1 | 14µM* | 1 | -5% | -17% | 203% | i
Cc1ccc(CCNS(=O)(=O)c2cnc[nH]2)cc1 | -2% | -39* | -5% | -3% | 4% | i
